Measurements published in PubChem BioAssay (NCI).
About 83,000 compounds went through this panel and 20% of them were active in at least one assay; those are over-represented in the sample as a whole.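 Assay: single dose, 48 h. Readout: percent growth (0 = no net growth; negative = cell death). Active: <10.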 A number with no mark means an inactive call. Calls of active or inactive are those of the source.

What was measured:
Experiment in all cases: NCI-60 one-dose screen, 48 h (100 = growth as untreated, 0 = no growth, -100 = all killed)
Conditions in all cases: 10 µM unless noted
SR leukemia = test system: SR leukemia
RPMI-8226 leukemia = test system: RPMI-8226 leukemia
OVCAR-8 ovarian = test system: OVCAR-8 ovarian
OVCAR-5 ovarian = test system: OVCAR-5 ovarian
OVCAR-4 ovarian = test system: OVCAR-4 ovarian
SK-OV-3 ovarian = test system: SK-OV-3 ovarian
IGROV1 ovarian = test system: IGROV1 ovarian
OVCAR-3 ovarian = test system: OVCAR-3 ovarian
HS 578T breast = test system: HS 578T breast
NCI/ADR-RES ovarian = test system: NCI/ADR-RES ovarian

Structure (SMILES): O=C(N/N=C/c1cccc(O)c1O)c1ccccc1
- growth (SR leukemia): 18.2%
- growth (RPMI-8226 leukemia): 32.1%
- growth (OVCAR-8 ovarian): 4.99% (active)
- growth (OVCAR-5 ovarian): 30.1%
- growth (OVCAR-4 ovarian): 4.38% (active)
- growth (SK-OV-3 ovarian): 41.2%
- growth (IGROV1 ovarian): 6.87% (active)
- growth (OVCAR-3 ovarian): 16.2%
- growth (HS 578T breast): 66.1%
- growth (NCI/ADR-RES ovarian): 11%

Structure (SMILES): CC(=O)N1N=C(c2ccc3c(c2)OCO3)CC1c1c(C)nn(-c2ccccc2)c1N(C)Cc1ccccc1 (stereo unspecified)
- growth (SR leukemia): 67%
- growth (RPMI-8226 leukemia): 58.8%
- growth (OVCAR-8 ovarian): 76.7%
- growth (OVCAR-5 ovarian): 97.1%
- growth (OVCAR-4 ovarian): 66.3%
- growth (SK-OV-3 ovarian): 84.2%
- growth (IGROV1 ovarian): 51.5%
- growth (OVCAR-3 ovarian): 79.4%
- growth (NCI/ADR-RES ovarian): 63%

Structure (SMILES): COc1ccc2c(c1)c(CC(=O)[Se]C)c(C)n2C(=O)c1ccc(Cl)cc1
- growth (SR leukemia): 13.4%
- growth (RPMI-8226 leukemia): 62.6%
- growth (OVCAR-8 ovarian): -46.9% (active)
- growth (OVCAR-5 ovarian): 36.8%
- growth (OVCAR-4 ovarian): 37.2%
- growth (SK-OV-3 ovarian): 40.7%
- growth (IGROV1 ovarian): -3.14% (active)
- growth (OVCAR-3 ovarian): -12.4% (active)
- growth (HS 578T breast): 8.49% (active)
- growth (NCI/ADR-RES ovarian): 3.71% (active)

Structure (SMILES): CC(=O)Nc1cc(C(c2ccccc2)c2ccccc2)cc(C(c2ccccc2)c2ccccc2)c1C
- growth (SR leukemia): 14.3%
- growth (RPMI-8226 leukemia): 11.2%
- growth (OVCAR-8 ovarian): 73.8%
- growth (OVCAR-5 ovarian): 75.4%
- growth (OVCAR-4 ovarian): 43.8%
- growth (SK-OV-3 ovarian): 77%
- growth (IGROV1 ovarian): 58%
- growth (OVCAR-3 ovarian): 49.8%
- growth (NCI/ADR-RES ovarian): 51.8%

Structure (SMILES): CCNCCCn1c2c(c3ccc(F)cc3c1=O)C(=O)c1cc(OC)cnc1-2
- growth (SR leukemia): -4.37% (active)
- growth (RPMI-8226 leukemia): -25.7% (active)
- growth (OVCAR-8 ovarian): -15.1% (active)
- growth (OVCAR-5 ovarian): 3.24% (active)
- growth (OVCAR-4 ovarian): -4.39% (active)
- growth (SK-OV-3 ovarian): -30.4% (active)
- growth (IGROV1 ovarian): 2.58% (active)
- growth (OVCAR-3 ovarian): -16.9% (active)
- growth (HS 578T breast): 14.9%
- growth (NCI/ADR-RES ovarian): -29.4% (active)

Structure (SMILES): CC(=O)N1N=C(c2ccc(Cl)cc2)CC1c1c(C)nn(-c2ccccc2)c1N(C)Cc1ccccc1 (stereo unspecified)
- growth (SR leukemia): 72.4%
- growth (RPMI-8226 leukemia): 46.8%
- growth (OVCAR-8 ovarian): 80.9%
- growth (OVCAR-5 ovarian): 97.9%
- growth (OVCAR-4 ovarian): 80%
- growth (SK-OV-3 ovarian): 70.6%
- growth (IGROV1 ovarian): 63.7%
- growth (OVCAR-3 ovarian): 81.9%
- growth (NCI/ADR-RES ovarian): 64.1%

Structure (SMILES): O=C(CNC(=O)c1cccc2ccccc12)Nc1ccccc1Cc1ccccc1
- growth (SR leukemia): 18.8% [5 µM]
- growth (RPMI-8226 leukemia): 39.1% [5 µM]
- growth (OVCAR-8 ovarian): 37.6% [5 µM]
- growth (OVCAR-5 ovarian): 66.4% [5 µM]
- growth (OVCAR-4 ovarian): 81.2% [5 µM]
- growth (SK-OV-3 ovarian): 45% [5 µM]
- growth (IGROV1 ovarian): 53% [5 µM]
- growth (OVCAR-3 ovarian): 15.5% [5 µM]
- growth (NCI/ADR-RES ovarian): 17% [5 µM]

Structure (SMILES): COc1ccc(C(=O)/C=C/c2cccc(Nc3ccnc4cc(Cl)ccc34)c2)cc1
- growth (SR leukemia): 0.362% (active)
- growth (RPMI-8226 leukemia): 35.3%
- growth (OVCAR-8 ovarian): 10.2%
- growth (OVCAR-5 ovarian): 39.3%
- growth (OVCAR-4 ovarian): -46% (active)
- growth (SK-OV-3 ovarian): 64%
- growth (IGROV1 ovarian): 30.2%
- growth (OVCAR-3 ovarian): 23.9%
- growth (NCI/ADR-RES ovarian): 21.3%

Structure (SMILES): Clc1ccc(C2=NN(c3ccc(Cl)cc3)C(c3cccc(Nc4ccnc5cc(Cl)ccc45)c3)C2)cc1 (stereo unspecified)
- growth (SR leukemia): 77%
- growth (RPMI-8226 leukemia): 71.7%
- growth (OVCAR-8 ovarian): 80.4%
- growth (OVCAR-5 ovarian): 93.5%
- growth (OVCAR-4 ovarian): 73%
- growth (SK-OV-3 ovarian): 60.7%
- growth (IGROV1 ovarian): 75.4%
- growth (OVCAR-3 ovarian): 85.8%
- growth (NCI/ADR-RES ovarian): 74.1%

Structure (SMILES): Nc1nc(SCc2cccnc2)c2ncn(C3OC(CO)C(O)C3O)c2n1 (stereo unspecified)
- growth (SR leukemia): 118%
- growth (RPMI-8226 leukemia): 115%
- growth (OVCAR-8 ovarian): 97.1%
- growth (OVCAR-5 ovarian): 90.1%
- growth (OVCAR-4 ovarian): 112%
- growth (SK-OV-3 ovarian): 107%
- growth (IGROV1 ovarian): 98.6%
- growth (OVCAR-3 ovarian): 99.9%
- growth (HS 578T breast): 109%
- growth (NCI/ADR-RES ovarian): 102%

Structure (SMILES): FC(F)(F)c1ccc(-c2cnc(-c3nn[nH]n3)nc2NC2CCCCCC2)cc1
- growth (SR leukemia): 15.1% [50 µM]
- growth (RPMI-8226 leukemia): 34.5% [50 µM]
- growth (OVCAR-8 ovarian): 42.4% [50 µM]
- growth (OVCAR-5 ovarian): 101% [50 µM]
- growth (OVCAR-4 ovarian): 60.8% [50 µM]
- growth (SK-OV-3 ovarian): 86.1% [50 µM]
- growth (IGROV1 ovarian): 52.7% [50 µM]
- growth (OVCAR-3 ovarian): 31% [50 µM]
- growth (NCI/ADR-RES ovarian): 30.8% [50 µM]

Structure (SMILES): CCCCCc1c(C)[nH]c(/C=C2\N=C(c3ccc[nH]3)C=C2OCc2ccccc2)c1C
- growth (SR leukemia): -26.1% [100 µM] (active)
- growth (RPMI-8226 leukemia): -46.2% [100 µM] (active)
- growth (OVCAR-8 ovarian): -64.2% [100 µM] (active)
- growth (OVCAR-5 ovarian): -98% [100 µM] (active)
- growth (OVCAR-4 ovarian): -89.3% [100 µM] (active)
- growth (SK-OV-3 ovarian): -97.1% [100 µM] (active)
- growth (IGROV1 ovarian): -66% [100 µM] (active)
- growth (OVCAR-3 ovarian): -89% [100 µM] (active)
- growth (NCI/ADR-RES ovarian): -48.5% [100 µM] (active)

Structure (SMILES): CC1CC=CCC1C1OCC(C)(C)CO1 (stereo unspecified)
- growth (SR leukemia): 96.4%
- growth (RPMI-8226 leukemia): 97.2%
- growth (OVCAR-8 ovarian): 98.6%
- growth (OVCAR-5 ovarian): 104%
- growth (OVCAR-4 ovarian): 108%
- growth (SK-OV-3 ovarian): 110%
- growth (IGROV1 ovarian): 101%
- growth (OVCAR-3 ovarian): 109%
- growth (NCI/ADR-RES ovarian): 108%

Structure (SMILES): COc1ccc(C2=NN(C=O)C(c3cccc(Nc4ccnc5cc(Cl)ccc45)c3)C2)cc1 (stereo unspecified)
- growth (SR leukemia): 12.6%
- growth (RPMI-8226 leukemia): 23.2%
- growth (OVCAR-8 ovarian): 17%
- growth (OVCAR-5 ovarian): 51.5%
- growth (OVCAR-4 ovarian): 40.1%
- growth (SK-OV-3 ovarian): 20.6%
- growth (IGROV1 ovarian): 44.1%
- growth (OVCAR-3 ovarian): 13.8%
- growth (NCI/ADR-RES ovarian): 10.8%

Structure (SMILES): CNc1nc(NC2CCCC2)nc(Sc2ccc(OC)cc2)n1
- growth (SR leukemia): -0.593% [100 µM] (active)
- growth (RPMI-8226 leukemia): -11.2% [100 µM] (active)
- growth (OVCAR-8 ovarian): 20.2% [100 µM]
- growth (OVCAR-5 ovarian): 59.5% [100 µM]
- growth (OVCAR-4 ovarian): 36.9% [100 µM]
- growth (SK-OV-3 ovarian): 74.9% [100 µM]
- growth (IGROV1 ovarian): 45.9% [100 µM]
- growth (OVCAR-3 ovarian): -25.5% [100 µM] (active)
- growth (NCI/ADR-RES ovarian): 11.9% [100 µM]

Structure (SMILES): C[C@H](C(=O)N[C@@H](Cc1ccc(-c2ccccc2)cc1)C(=O)NC1CC(C)(C)N(C)C(C)(C)C1)c1ccc(-c2ccccc2)c(F)c1
- growth (SR leukemia): -40.5% (active)
- growth (RPMI-8226 leukemia): -41.6% (active)
- growth (OVCAR-8 ovarian): -46.5% (active)
- growth (OVCAR-5 ovarian): -70.2% (active)
- growth (OVCAR-4 ovarian): -50.7% (active)
- growth (SK-OV-3 ovarian): -33.3% (active)
- growth (IGROV1 ovarian): -26.4% (active)
- growth (OVCAR-3 ovarian): -82.9% (active)
- growth (HS 578T breast): -35.1% (active)
- growth (NCI/ADR-RES ovarian): -5.29% (active)

Structure (SMILES): N#Cc1c(-c2ccccc2)cc(-c2ccccc2)n(CCCCC(=O)O)c1=O
- growth (SR leukemia): 65.1%
- growth (RPMI-8226 leukemia): 96.2%
- growth (OVCAR-8 ovarian): 96%
- growth (OVCAR-5 ovarian): 98%
- growth (OVCAR-4 ovarian): 115%
- growth (SK-OV-3 ovarian): 136%
- growth (IGROV1 ovarian): 102%
- growth (OVCAR-3 ovarian): 101%
- growth (HS 578T breast): 101%
- growth (NCI/ADR-RES ovarian): 80.5%

Structure (SMILES): COc1ccc(Oc2ccccc2NC(=O)CNC(=O)c2cccc3ccccc23)cc1
- growth (SR leukemia): 23.7% [5 µM]
- growth (RPMI-8226 leukemia): 27.4% [5 µM]
- growth (OVCAR-8 ovarian): 17% [5 µM]
- growth (OVCAR-5 ovarian): 40.9% [5 µM]
- growth (OVCAR-4 ovarian): 67.2% [5 µM]
- growth (SK-OV-3 ovarian): 20.4% [5 µM]
- growth (IGROV1 ovarian): 33% [5 µM]
- growth (OVCAR-3 ovarian): -16.6% [5 µM] (active)
- growth (NCI/ADR-RES ovarian): 15.3% [5 µM]

Structure (SMILES): COc1cnc2c(c1)C(=O)c1c-2n(CCCN2CCNCC2)c(=O)c2cc(F)ccc12
- growth (SR leukemia): -13.1% (active)
- growth (RPMI-8226 leukemia): -30.9% (active)
- growth (OVCAR-8 ovarian): 2.26% (active)
- growth (OVCAR-5 ovarian): -0.468% (active)
- growth (OVCAR-4 ovarian): 23%
- growth (SK-OV-3 ovarian): -12.7% (active)
- growth (IGROV1 ovarian): 23%
- growth (OVCAR-3 ovarian): 2.67% (active)
- growth (HS 578T breast): 38.6%
- growth (NCI/ADR-RES ovarian): 18.8%

Structure (SMILES): Cc1sc2nc(NCc3ccccc3)[nH]c(=O)c2c1C
- growth (SR leukemia): 14.4%
- growth (RPMI-8226 leukemia): 49.6%
- growth (OVCAR-8 ovarian): 59.7%
- growth (OVCAR-5 ovarian): 70.5%
- growth (OVCAR-4 ovarian): 91.7%
- growth (SK-OV-3 ovarian): 50.8%
- growth (IGROV1 ovarian): 67.9%
- growth (OVCAR-3 ovarian): 40.7%
- growth (NCI/ADR-RES ovarian): 31.2%

Structure (SMILES): CC(=O)N1N=C(c2ccc(Nc3nc(NCCO)nc(NCCO)n3)cc2)CC1c1ccc(Cl)cc1 (stereo unspecified)
- growth (SR leukemia): 142%
- growth (RPMI-8226 leukemia): 112%
- growth (OVCAR-8 ovarian): 104%
- growth (OVCAR-5 ovarian): 103%
- growth (OVCAR-4 ovarian): 104%
- growth (SK-OV-3 ovarian): 101%
- growth (IGROV1 ovarian): 99.4%
- growth (OVCAR-3 ovarian): 96.4%
- growth (NCI/ADR-RES ovarian): 99.8%
